Source: PubChem BioAssay (NCI)
About 79,000 compounds went through this panel and 15% of them were active in at least one assay; those are over-represented in the sample as a whole. Calls of active or inactive are those of the source. No stated cut-off is given here; in the data, active means growth inhibition above about 70%; inactive means the rest.

Legend:
[1] = NCI Yeast Anticancer Drug Screen. Data for the rad52 strain (AID 147);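 further: 0% = growth of vehicle-treated control cultures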; settings: S. cerevisiae rad52 mutant growth inhibition, stronger effect = higher value
Procedure, shortened: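 Growth of repair-deficient yeast cells was compared between compound-treated and vehicle-treated cultures to give percent inhibition.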

[2] = NCI Yeast Anticancer Drug Screen. Data for the wt1 strain (AID 149);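 further: 0% = growth of vehicle-treated wt1 cultures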; settings: S. cerevisiae wt1 strain (SPY 50644) growth inhibition, stronger effect = higher value
Procedure, shortened: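 Readout: yeast growth inhibition, normalised to vehicle controls, in the wt1 strain exposed to test compounds.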

[3] = NCI Yeast Anticancer Drug Screen. Data for the rad50EPP+ strain (AID 151);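 further: 0% = growth of vehicle-treated control cultures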; settings: S. cerevisiae rad50 mutant strain, stronger effect = higher value
Procedure, shortened: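 Measured: growth inhibition of rad50EPP+ yeast. Reference: vehicle-treated controls. Screen uses strains with defined genetic alterations in DNA damage repair or cell cycle control.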

[4] = NCI Yeast Anticancer Drug Screen. Data for the mgt1 strain (AID 153); settings: S. cerevisiae mgt1 mutant growth inhibition, stronger effect = higher value
Procedure, shortened: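 Compounds were applied to mgt1 mutant yeast, and growth was then compared against vehicle-treated control cultures to give percent inhibition.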

[5] = NCI Yeast Anticancer Drug Screen. Data for the rad50 strain (AID 155);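 further: 0% = growth of vehicle-only cultures of the same strain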; settings: S. cerevisiae rad50 strain growth inhibition, stronger effect = higher value
Procedure, shortened: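 Compounds were tested on a yeast strain with an engineered DNA damage repair alteration; the reported value is growth inhibition normalised to vehicle treatment.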

[6] = NCI Yeast Anticancer Drug Screen. Data for the mec2-1 strain (AID 157); settings: S. cerevisiae mec2-1 strain, stronger effect = higher value
Procedure, shortened: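 Compounds were applied to mec2-1 yeast cells. Their growth was then compared with that of vehicle-treated cultures to give growth inhibition.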

[7] = NCI Yeast Anticancer Drug Screen. Data for the rad14 strain (AID 159);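 further: 0% = growth of vehicle-treated control cultures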; settings: S. cerevisiae rad14 strain growth inhibition, stronger effect = higher value
Procedure, shortened: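 Compound-treated yeast with a defined DNA-repair lesion; growth inhibition normalised to vehicle-treated cultures.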

[8] = NCI Yeast Anticancer Drug Screen. Data for the sgs1 mgt1 strain (AID 161);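 further: 0% = growth of cultures given vehicle only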; settings: S. cerevisiae sgs1 mgt1 strain, stronger effect = higher value
Procedure, shortened: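 This yeast growth screen uses a strain with defined DNA-repair lesions; compound-treated growth is compared with vehicle-treated growth.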

[9] = NCI Yeast Anticancer Drug Screen. Data for the CLN2oe strain (AID 163);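 further: 0% = growth of vehicle-only control cultures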; settings: S. cerevisiae CLN2oe strain, stronger effect = higher value
Procedure, shortened: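 Cells of an engineered yeast line with disturbed cell-cycle regulation are treated with compound. Inhibition of growth is then calculated relative to the vehicle-treated reference.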

[10] = NCI Yeast Anticancer Drug Screen. Data for the cln2 rad14 strain (AID 165);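 further: 0% = growth equal to vehicle treated cultures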; settings: S. cerevisiae cln2 rad14 strain, stronger effect = higher value
Procedure, shortened: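 Strain: cln2 rad14 yeast, altered in cell cycle control and DNA damage repair. Read-out: growth inhibition vs vehicle.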

[11] = NCI Yeast Anticancer Drug Screen. Data for the bub3 strain (AID 167); settings: S. cerevisiae bub3 mutant strain, stronger effect = higher value
Procedure, shortened: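 Growth of a checkpoint-deficient yeast mutant is measured after compound exposure. Values represent inhibition relative to vehicle.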

[12] = NCI Yeast Anticancer Drug Screen. Data for the wt2 strain (AID 169);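 further: 0% = growth of vehicle-treated yeast cultures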; settings: S. cerevisiae wt2 strain growth inhibition, stronger effect = higher value
Procedure, shortened: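 Growth of compound-treated yeast is measured and expressed as inhibition relative to vehicle-only controls.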

[13] = NCI Yeast Anticancer Drug Screen. Data for the mlh1 strain (AID 171);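 further: 0% = growth of vehicle-treated control cultures of the same strain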; settings: S. cerevisiae mlh1 strain growth inhibition, stronger effect = higher value
Procedure, shortened: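 Test agents were incubated with yeast bearing a defined DNA damage repair or cell cycle control alteration; values are growth inhibition normalised to vehicle-treated cultures.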

[14] = NCI Yeast Anticancer Drug Screen. Data for the mlh1 rad18 strain (AID 175); settings: S. cerevisiae mlh1 rad18 strain growth inhibition, stronger effect = higher value
Procedure, shortened: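 A repair-deficient yeast strain is exposed to test compound, and growth is scored relative to vehicle-treated controls.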

[15] = NCI Yeast Anticancer Drug Screen. Data for the rad18 strain (AID 177); settings: S. cerevisiae rad18 mutant growth inhibition, stronger effect = higher value
Procedure, shortened: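 DNA-repair-defective yeast; compound treatment; growth inhibition scored against vehicle.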

[16] = NCI Yeast Anticancer Drug Screen. Data for the sgs1 strain (AID 173);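 further: 0% = growth of vehicle-only control cultures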; settings: S. cerevisiae sgs1 mutant, stronger effect = higher value
Procedure, shortened: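 Strain with an altered DNA repair or cell cycle pathway exposed to compound. Growth then measured. Value = inhibition versus vehicle control.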

[17] = at 5.0 µM (retest, dose inferred, filed as 0.5)
[18] = at 50.0 µM (retest, dose inferred, filed as 5.0)

Measured: growth inhibition

COC1=C(OC)C(=O)C(Sc2ccc3ccccc3c2)=CC1=O
active: [1]; at 33.0 µM 93% | [1]; at 100.0 µM 92% | [2]; at 33.0 µM 94% | [2]; at 100.0 µM 92% | [3]; at 33.0 µM 95% | [3]; at 100.0 µM 97% | [4]; at 33.0 µM 94% | [4]; at 100.0 µM 92% | [5]; at 33.0 µM 92% | [5]; [18] 97% | [5]; at 50.0 µM 89.4% | [5]; at 100.0 µM 83% | [6]; at 33.0 µM 95% | [6]; [18] 98% | [6]; at 50.0 µM 93.3% | [6]; at 100.0 µM 89% | [7]; at 33.0 µM 96% | [7]; at 100.0 µM 93% | [8]; [18] 80% | [8]; at 50.0 µM 91.8% | [9]; at 33.0 µM 85% | [9]; at 100.0 µM 87% | [10]; at 50.0 µM 85.8% | [11]; at 33.0 µM 89% | [11]; [18] 79% | [11]; at 50.0 µM 91.2% | [11]; at 100.0 µM 87% | [12]; at 33.0 µM 96% | [12]; at 100.0 µM 94% | [13]; at 33.0 µM 95% | [13]; at 100.0 µM 95% | [14]; [18] 96% | [14]; at 50.0 µM 89.6% | [15]; at 33.0 µM 92% | [15]; at 100.0 µM 87%
inactive: [1]; at 1.2 µM -19% | [1]; at 3.7 µM -19% | [1]; at 11.0 µM 56% | [2]; at 1.2 µM -73% | [2]; at 3.7 µM -61% | [2]; at 11.0 µM -13% | [3]; at 1.2 µM -29% | [3]; at 3.7 µM -10% | [3]; at 11.0 µM 67% | [4]; at 1.2 µM -46% | [4]; at 3.7 µM -47% | [4]; at 11.0 µM 8% | [5]; at 1.2 µM -15% | [5]; at 3.7 µM 0% | [5]; [17] 17% | [5]; at 11.0 µM 19% | [6]; at 1.2 µM -69% | [6]; at 3.7 µM -40% | [6]; [17] 29% | [6]; at 11.0 µM 19% | [7]; at 1.2 µM -18% | [7]; at 3.7 µM -8% | [7]; at 11.0 µM 64% | [8]; [17] 5% | [9]; at 1.2 µM 5% | [9]; at 3.7 µM 19% | [9]; at 11.0 µM 45% | [10]; [17] 4% | [10]; [18] -12% | [11]; at 1.2 µM -11% | [11]; at 3.7 µM 0% | [11]; [17] 3% | [11]; at 11.0 µM -3% | [12]; at 1.2 µM -35% | [12]; at 3.7 µM -43% | [12]; at 11.0 µM 33% | [13]; at 1.2 µM -39% | [13]; at 3.7 µM -38% | [13]; at 11.0 µM 25% | [14]; [17] 47% | [15]; at 1.2 µM -36% | [15]; at 3.7 µM -25% | [15]; at 11.0 µM 58%

CN(C)Cc1cc(N=Nc2ccc(Cl)cc2)ccc1OC(=O)c1ccccc1
active: [4]; at 100.0 µM 82% | [5]; at 50.0 µM 90.3% | [6]; at 50.0 µM 97.2% | [8]; at 50.0 µM 98.3% | [10]; at 50.0 µM 97% | [11]; at 50.0 µM 98.5% | [16]; at 100.0 µM 74% | [14]; at 50.0 µM 98.5%
inactive: [1]; at 1.2 µM 1% | [1]; at 3.7 µM 3% | [1]; at 11.0 µM 1% | [1]; at 33.0 µM 7% | [1]; at 100.0 µM 17% | [2]; at 1.2 µM 1% | [2]; at 3.7 µM 1% | [2]; at 11.0 µM 3% | [2]; at 33.0 µM 3% | [2]; at 100.0 µM -1% | [3]; at 1.2 µM 4% | [3]; at 3.7 µM 7% | [3]; at 11.0 µM 20% | [3]; at 33.0 µM 22% | [3]; at 100.0 µM 41% | [4]; at 1.2 µM 0% | [4]; at 3.7 µM 1% | [4]; at 11.0 µM 5% | [4]; at 33.0 µM 48% | [5]; at 1.2 µM 1% | [5]; at 3.7 µM 1% | [5]; [17] -10% | [5]; at 11.0 µM 1% | [5]; at 33.0 µM 5% | [5]; [18] 10% | [5]; at 100.0 µM 11% | [6]; at 1.2 µM -3% | [6]; at 3.7 µM 3% | [6]; [17] -2% | [6]; at 11.0 µM -2% | [6]; at 33.0 µM 3% | [6]; [18] 47% | [6]; at 100.0 µM 42% | [7]; at 1.2 µM -1% | [7]; at 3.7 µM -2% | [7]; at 11.0 µM 1% | [7]; at 33.0 µM 14% | [7]; at 100.0 µM 51% | [8]; [17] 38% | [8]; [18] 48% | [9]; at 1.2 µM 3% | [9]; at 3.7 µM -1% | [9]; at 11.0 µM 1% | [9]; at 33.0 µM 0% | [9]; at 100.0 µM 5% | [10]; [17] -20% | [10]; [18] 51% | [11]; at 1.2 µM -2% | [11]; at 3.7 µM -2% | [11]; [17] -15% | [11]; at 11.0 µM -4% | [11]; at 33.0 µM 5% | [11]; [18] 54% | [11]; at 100.0 µM 23% | [12]; at 1.2 µM 1% | [12]; at 3.7 µM 2% | [12]; at 11.0 µM 6% | [12]; at 33.0 µM 21% | [12]; at 100.0 µM 52% | [13]; at 1.2 µM 2% | [13]; at 3.7 µM 2% | [13]; at 11.0 µM 4% | [13]; at 33.0 µM 31% | [13]; at 100.0 µM 67% | [16]; at 1.2 µM 0% | [16]; at 3.7 µM 5% | [16]; at 11.0 µM 9% | [16]; at 33.0 µM 42% | [14]; [17] -9% | [14]; [18] 61% | [15]; at 1.2 µM 1% | [15]; at 3.7 µM 1% | [15]; at 11.0 µM -16% | [15]; at 33.0 µM 17% | [15]; at 100.0 µM 58%

Cc1c(C(C)C)cc(OCCO)cc1C(C)C
active: [1]; at 100.0 µM 77% | [5]; at 100.0 µM 73%
inactive: [1]; at 1.2 µM -3% | [1]; at 3.7 µM -1% | [1]; at 11.0 µM -4% | [1]; at 33.0 µM 4% | [2]; at 1.2 µM -2% | [2]; at 3.7 µM -3% | [2]; at 11.0 µM -3% | [2]; at 33.0 µM -7% | [2]; at 100.0 µM -7% | [3]; at 1.2 µM -1% | [3]; at 3.7 µM -2% | [3]; at 11.0 µM 0% | [3]; at 33.0 µM 6% | [3]; at 100.0 µM 16% | [4]; at 1.2 µM -4% | [4]; at 3.7 µM -11% | [4]; at 11.0 µM -9% | [4]; at 33.0 µM -12% | [4]; at 100.0 µM 7% | [5]; at 1.2 µM -3% | [5]; at 3.7 µM 2% | [5]; [17] -8% | [5]; at 11.0 µM 2% | [5]; at 33.0 µM 5% | [5]; [18] -20% | [5]; at 50.0 µM 68.7% | [6]; at 1.2 µM -4% | [6]; at 3.7 µM -7%
